Only some compounds are listed: those with a hit (about 1.9% of all), similar ones and a draw of the others.
FPRL1 binder: human FPRL1 ligand, with FPR counter-screen. inhibition, % (no concentration beside the values). FPRL1-expressing cells, fluorescent ligand binding inhibition, flow cytometry. 24,000 compounds, 0.3% hits. P25090;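 also: 0% = buffer alone and 100% = receptor blocker peptide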
Autofluor Jurkat: counter-screen for VLA-4 integrin: compound autofluorescence in Jurkat cells; flow cytometry; hits give high values; 1 = vehicle-only cell background; fluorescence ratio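 (tested at 10 µM compound in the well)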; 24,000 compounds, 0.61% hits; AID 576;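 active = fluorescence ratio above 2.44, which is 1 plus 3 SD of all ratios; inconclusive = signal too bright to measure linearly, ratio around 10 or more; inactive = fluorescence ratio below 2.44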;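 also: green fluorescence of cells measured with 488 nm excitation and 530 nm emission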
VLA-4 agonist: allosterically activates the human VLA-4 integrin; P13612; Jurkat cells, LDV-FITC binding, flow cytometry; activation, % at 10 µM (by protocol); 24,000 tested, under 10 active; AID 528;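 active = fluorescent ligand binding to cells raised by more than 40% of the manganese-induced maximum; inconclusive = compound's own fluorescence above 85% of the ligand control signal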;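 also: 0% = ligand binding without compound and 100% = manganese-stimulated maximal binding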
Target sequence (P13612 whole entry, looked up): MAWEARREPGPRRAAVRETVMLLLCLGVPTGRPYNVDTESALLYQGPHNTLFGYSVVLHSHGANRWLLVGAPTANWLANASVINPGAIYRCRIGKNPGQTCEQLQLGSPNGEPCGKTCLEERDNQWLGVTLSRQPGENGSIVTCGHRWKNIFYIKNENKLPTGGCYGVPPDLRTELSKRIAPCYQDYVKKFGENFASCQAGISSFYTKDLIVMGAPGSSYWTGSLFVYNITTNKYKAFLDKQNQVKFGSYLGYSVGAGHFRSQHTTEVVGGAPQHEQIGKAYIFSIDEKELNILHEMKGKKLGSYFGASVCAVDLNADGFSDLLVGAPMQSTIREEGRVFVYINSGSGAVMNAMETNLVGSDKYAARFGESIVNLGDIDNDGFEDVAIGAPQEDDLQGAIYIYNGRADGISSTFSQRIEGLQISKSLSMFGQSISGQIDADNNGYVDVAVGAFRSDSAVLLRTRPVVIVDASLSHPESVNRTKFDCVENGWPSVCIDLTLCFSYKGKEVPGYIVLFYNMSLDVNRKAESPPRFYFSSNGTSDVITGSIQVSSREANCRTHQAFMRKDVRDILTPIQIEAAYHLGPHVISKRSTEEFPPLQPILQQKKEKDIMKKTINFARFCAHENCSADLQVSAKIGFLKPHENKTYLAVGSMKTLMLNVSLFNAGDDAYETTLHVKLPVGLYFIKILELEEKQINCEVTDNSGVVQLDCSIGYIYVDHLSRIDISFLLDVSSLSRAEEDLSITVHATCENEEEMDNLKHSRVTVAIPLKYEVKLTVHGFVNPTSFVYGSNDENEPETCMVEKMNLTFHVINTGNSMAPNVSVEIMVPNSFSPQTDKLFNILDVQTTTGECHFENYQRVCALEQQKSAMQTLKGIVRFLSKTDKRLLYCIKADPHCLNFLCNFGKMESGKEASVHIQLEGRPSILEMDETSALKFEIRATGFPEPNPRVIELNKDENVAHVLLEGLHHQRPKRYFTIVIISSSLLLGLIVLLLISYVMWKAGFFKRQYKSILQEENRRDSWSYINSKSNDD
VLA-4 antagonist: inhibitors of LDV-FITC ligand binding to Mn2+-activated human VLA-4 integrin; P13612; Jurkat cells, LDV-FITC binding with Mn2+, flow cytometry; 100% = Mn2+-driven binding gain fully reversed; inhibition, % at 10 µM (by protocol); 24,000 compounds, 0.2% hits;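 active = inhibition above 50%; inconclusive = compound itself fluorescent, judged against control cell fluorescence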;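 also: 0% = Mn2+ stimulated cells lacking compound and 100% = ligand binding without Mn2+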
LNCaP diff act: LNCaP prostate cell differentiation activation; flow cytometry side scatter, 4 d; 24,000 compounds, 0.56% hits; AID 795; side scatter shift, % at 10 µM;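 active = side scatter shift above 30%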;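 also: androgen-responsive LNCaP prostate cancer cells in charcoal-stripped serum medium; percent of cells past a gate set so DMSO wells show 10% shift; higher shift means more granular cells and more differentiation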
FPR binder: ligands of human FPR, also counter-screen for FPRL1 ligands. inhibition, % (test concentration not listed). FPR-expressing cells, fluorescent ligand binding, flow cytometry. 24,000 compounds, 0.74% hits;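 also: 0% = buffer wells and 100% = receptor blocker peptide wells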
Active calls of the source: *; ? = inconclusive; nt = not tested or not shown. Rule as the data show it, unless noted: active = inhibition above about 30%; inconclusive = no clear call, values can overlap the other calls; inactive = below that.

SMILES	FPRL1 binder	Autofluor Jurkat	VLA-4 agonist	VLA-4 antagonist	LNCaP diff act	FPR binder
O=S(=O)(Nc1cccc2ncccc12)c1cccs1	39*	1.2	?	37	34*	13
CC(=O)Nc1nc(C)c(-c2csc(Nc3ccc(O)cc3)n2)s1	-7	1.2	-28	28	19	-6
CCCCNC(=O)CC(=O)Nc1ccccc1C(=O)O	-1	0.93	5	7	2	8
O=C(/C=N/O)NCc1ccncc1	-8	1	-3	-14	16	-2
Cc1ccc(C(=O)C2=C(O)C(=O)N(CCCn3ccnc3)C2c2ccc(OC(C)C)cc2)o1 (configuration not stated)	-2	nt	nt	nt	nt	65*
CCOC(=O)CC(C#N)c1cn(C)c2ccccc12 (configuration not stated)	0	2.8*	?	?	7	-8
CC(C)OC(=O)c1nnn(-c2nonc2N)c1CN1CCCCCC1	-3	1.6	?	?	10	27
Cn1c(=O)n(CCc2ccccc2)c(=O)c2c1nc1n2CCN1c1ccccc1	-1	1.1	5	11	3	-4
Cc1cccn2c(=O)c3cc(C(=O)N(C)C)n(C)c3nc12	-2	3.1*	?	?	13	-2
CCOC(=O)C1=C(C)N=c2s/c(=C\c3ccncc3)c(=O)n2C1c1ccc2c(c1)OCO2 (configuration not stated)	-8	2	?	?	35*	-14
CCN(CCCNC(=O)CCc1nc(-c2ccc(OC)cc2)no1)c1cccc(C)c1	4	1.1	-9	10	2	-13
COCCN1C(=O)C(=O)/C(=C(/O)c2cccc(OC)c2)C1c1ccco1 (configuration not stated)	-5	nt	nt	nt	nt	15
O=C(CCn1cccc1)NCCc1ccc(Cl)cc1	1	1.2	-5	1	9	-1
CCOc1ccccc1NC(=O)CC1Nc2cc(C)c(C)cc2NC1=O (configuration not stated)	-9	4.9*	?	?	6	4

Screening data from PubChem.
